Values without a mark were called inactive. Activity calls are given as the source filed them. Unless noted, no stated cut-off is given here; in the data, active means inhibition above about 42%; inactive means the rest.
Test system: not listed separately
Assay: StAR promoter reporter inhibitors, counter-screen for LRH-1 inverse agonist project, cell-based, luminescence, high throughput (AID 651611; in the data active means inhibition above about 28%)
Details: StAR promoter luciferase reporter counterscreen, at 3.6 µM, stronger effect = higher value

Compound	inhibition
C[C@@H]1O[C@@H](O[C@@H]2C=C3CC[C@@H]4C(CC[C@]5(C)[C@@H](c6ccc(=O)oc6)CC[C@]45O)[C@@]3(C)CC2)[C@H](O)[C@H](O)[C@H]1O (stereo partly specified)	97.1% (active)
CCOC(=O)c1c(C)n(CC(O)CN2CCOCC2)c2cc(Br)c(OC)cc12 (stereo unspecified)	22%
CC(C)N(C(=O)CCl)c1ccccc1	19.8%
Cn1cc(NC(=O)CCl)cn1	41% (active)
CCOC(=O)[C@]12Cc3cc(Cl)ccc3[C@H]1N(C1CCCCC1)C(=O)c1ccccc12	80.2% (active)
CC12CCC(O)CC1CCC1C2CCC2(C)C(C3=CC(=O)OC3)C(O)CC12O (stereo unspecified)	92.6% (active)
CCOc1cc(C=O)ccc1O	-4.06%
C=C1C(=O)O[C@@H]2C[C@@H](C)[C@@H]3C4OC4C(=O)[C@@]3(C)[C@@H](O)[C@H]12 (stereo partly specified)	-30%
C=C1[C@@H](C)[C@H]2[C@H](Cc3ccccc3)NC(=O)[C@]23OC(=O)/C=C/[C@H](O)CCC[C@@H](C)C/C=C/[C@H]3[C@@H]1O	52.7% (active)
CC(=O)O[C@H]1C(=O)[C@@]2(C)C([C@H](OC(=O)c3ccccc3)[C@]3(O)C[C@H](OC(=O)[C@H](O)[C@@H](NC(=O)Cc4ccccc4)c4ccccc4)C(C)=C1C3(C)C)[C@]1(OC(C)=O)CO[C@@H]1C[C@@H]2O (stereo partly specified)	50.1% (active)
CCOC(=O)[C@]12Cc3ccc(C)cc3[C@H]1N(C1CCCCC1)C(=O)c1cc(OC)ccc12	77.2% (active)
CCCCn1c(NC(=O)c2ccc(Br)o2)c(C(=O)OCC)c2nc3ccccc3nc21	27.1%
CCOC(=O)[C@]12Cc3cc(C)ccc3[C@H]1N(C1CCCCC1)C(=O)c1ccccc12	71.1% (active)
COC(=O)C12CCc3c(ccc4cc(OC)ccc34)C1=CC(=O)C2 (stereo unspecified)	0.25%
CC1=C(O)C(=O)C=C2C1=CC=C1C2(C)CCC2(C)C3CC(C)(C(=O)O)CCC3(C)CCC12C (stereo unspecified)	91.6% (active)
COc1cc2c(cc1OC)[C@@H]1C(=O)c3ccc4c(c3O[C@@H]1CO2)C[C@H](C(C)C)O4	34.2% (active)
CC(=O)OC(C)(C)/C=C/C(=O)C(C)(O)C1C(O)CC2(C)C3CC=C4C(CC(O)C(=O)C4(C)C)C3(C)C(=O)CC12C (stereo unspecified)	66% (active)
Cc1ccccc1-n1c(/C=C/c2ccccn2)nc2ccccc2c1=O	35.8% (active)
N#CCCn1cc(C(=O)Nc2ccccc2Br)c(-c2ccc([N+](=O)[O-])cc2)n1	18.4%

Compound	inhibition
O=[N+]([O-])c1cc(F)c(N2CCCCCC2)cc1N1CCNCC1	14.3%
CC1CCN(C(=O)CCl)CC1	21.1%
CCOC(=O)[C@]12Cc3ccc(C)cc3[C@H]1N(C1CCCCC1)C(=O)c1ccccc12	39.6% (active)
N#Cc1ccc(NC(=S)N2Cc3ccccc3-n3nncc3C2)cc1	-5.3%
Cc1ccc(-n2nc(C)cc2NC(=O)COc2cc(C)cc3oc(=O)c4c(c23)CCC4)cc1	19.1%
CC(=O)OC1C(O)C(C)OC(OC2C(OC(=O)C3CCC4C(C3)OC3(CC(OC(=O)/C=C/c5ccccc5)C(C)CO3)C43CO3)OC(C)C(O)C2OC(C)=O)C1O (stereo unspecified)	96.1% (active)
CC(=O)c1cn(Cc2ccccc2C#N)c2ccccc12	28.8% (active)
COC(=O)COc1cc(C)cc2oc(=O)c3c(c12)CCCC3	3.14%
c1ccc2c(c1)[IH]c1ccccc1-2	42.4% (active)
Cc1nn(Cc2ccccc2)c(C)c1C(=O)OCC(=O)Nc1ccccc1SCC#N	-1.13%
O=C1Nc2ccccc2/C1=C/c1cnc[nH]1	14.6%
OC1(c2ccc(F)cc2)CC2CCC(C1)N2Cc1nnnn1C1CCCC1 (stereo unspecified)	-7.67%
NC(Cc1ccc(F)cc1)c1csc(Nc2ncccn2)n1 (stereo unspecified)	40.1% (active)
O=c1[nH]c2ccccc2n1C1CCN(Cc2ccc(-c3[nH]c4cc5ncnc5cc4nc3-c3ccccc3)cc2)CC1	42.3% (active)
CCOC(=O)[C@]12Cc3cc(C)ccc3[C@H]1N(C1CCCCC1)C(=O)c1cc(OC)ccc12	63.5% (active)
N#CCCn1cc(C(=O)Nc2ccccc2Cl)c(-c2ccc([N+](=O)[O-])cc2)n1	16.9%
CCOC(=O)[C@]12Cc3cc(Cl)ccc3[C@H]1N(CC(=O)OC)C(=O)c1ccccc12	72.7% (active)
COC(=O)C(C)Oc1cc(C)cc2oc(=O)c3c(c12)CCC3 (stereo unspecified)	47.8% (active)
CCN(CC)C(=O)COc1cc(C)cc2oc(=O)c3c(c12)CCCC3	7.68%

Molecular target: Nuclear receptor subfamily 5 group A member 2 (Homo sapiens) (UniProt O00482)
Sequence (O00482 whole entry, looked up): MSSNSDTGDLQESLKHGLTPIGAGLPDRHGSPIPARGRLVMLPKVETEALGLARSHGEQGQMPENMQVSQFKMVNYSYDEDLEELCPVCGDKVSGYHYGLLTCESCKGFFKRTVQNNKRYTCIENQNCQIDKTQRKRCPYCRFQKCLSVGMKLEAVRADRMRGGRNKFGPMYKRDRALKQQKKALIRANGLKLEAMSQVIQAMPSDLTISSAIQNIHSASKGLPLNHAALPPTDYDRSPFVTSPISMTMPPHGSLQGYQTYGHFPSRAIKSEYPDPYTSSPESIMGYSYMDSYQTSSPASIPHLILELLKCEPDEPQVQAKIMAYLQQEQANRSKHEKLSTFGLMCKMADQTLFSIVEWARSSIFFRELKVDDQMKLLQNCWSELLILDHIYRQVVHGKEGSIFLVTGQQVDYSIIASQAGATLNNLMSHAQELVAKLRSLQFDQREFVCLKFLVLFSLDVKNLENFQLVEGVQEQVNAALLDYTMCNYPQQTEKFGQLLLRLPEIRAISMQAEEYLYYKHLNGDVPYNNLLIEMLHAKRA
Assay: NR5A2 activity suppression in reporter cells – cell-based, luminescence, confirmation (AID 651613);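 further: HEK293T cells co-transfected with LRH-1 and StAR promoter luciferase reporter; 0% = vehicle wells and 100% = parental cells lacking receptor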
Details: cell-based LRH-1 luciferase reporter, inverse agonism; at 3.6 µM; stronger effect = higher value

Compound	inhibition
C[C@@H]1O[C@@H](O[C@@H]2C=C3CC[C@@H]4C(CC[C@]5(C)[C@@H](c6ccc(=O)oc6)CC[C@]45O)[C@@]3(C)CC2)[C@H](O)[C@H](O)[C@H]1O (stereo partly specified)	111% (active)
CCOC(=O)c1c(C)n(CC(O)CN2CCOCC2)c2cc(Br)c(OC)cc12 (stereo unspecified)	57.1% (active)
CC(C)N(C(=O)CCl)c1ccccc1	54.8% (active)
Cn1cc(NC(=O)CCl)cn1	61.9% (active)
CCOC(=O)[C@]12Cc3cc(Cl)ccc3[C@H]1N(C1CCCCC1)C(=O)c1ccccc12	107% (active)
CC12CCC(O)CC1CCC1C2CCC2(C)C(C3=CC(=O)OC3)C(O)CC12O (stereo unspecified)	94.1% (active)
CCOc1cc(C=O)ccc1O	41.4% (active)
C=C1C(=O)O[C@@H]2C[C@@H](C)[C@@H]3C4OC4C(=O)[C@@]3(C)[C@@H](O)[C@H]12 (stereo partly specified)	60.7% (active)
C=C1[C@@H](C)[C@H]2[C@H](Cc3ccccc3)NC(=O)[C@]23OC(=O)/C=C/[C@H](O)CCC[C@@H](C)C/C=C/[C@H]3[C@@H]1O	27.9%
CC(=O)O[C@H]1C(=O)[C@@]2(C)C([C@H](OC(=O)c3ccccc3)[C@]3(O)C[C@H](OC(=O)[C@H](O)[C@@H](NC(=O)Cc4ccccc4)c4ccccc4)C(C)=C1C3(C)C)[C@]1(OC(C)=O)CO[C@@H]1C[C@@H]2O (stereo partly specified)	45.2% (active)
CCOC(=O)[C@]12Cc3ccc(C)cc3[C@H]1N(C1CCCCC1)C(=O)c1cc(OC)ccc12	104% (active)
CCCCn1c(NC(=O)c2ccc(Br)o2)c(C(=O)OCC)c2nc3ccccc3nc21	27.8%
CCOC(=O)[C@]12Cc3cc(C)ccc3[C@H]1N(C1CCCCC1)C(=O)c1ccccc12	102% (active)
COC(=O)C12CCc3c(ccc4cc(OC)ccc34)C1=CC(=O)C2 (stereo unspecified)	12.9%
CC1=C(O)C(=O)C=C2C1=CC=C1C2(C)CCC2(C)C3CC(C)(C(=O)O)CCC3(C)CCC12C (stereo unspecified)	106% (active)
COc1cc2c(cc1OC)[C@@H]1C(=O)c3ccc4c(c3O[C@@H]1CO2)C[C@H](C(C)C)O4	68.7% (active)
CC(=O)OC(C)(C)/C=C/C(=O)C(C)(O)C1C(O)CC2(C)C3CC=C4C(CC(O)C(=O)C4(C)C)C3(C)C(=O)CC12C (stereo unspecified)	56.8% (active)
Cc1ccccc1-n1c(/C=C/c2ccccn2)nc2ccccc2c1=O	49.5% (active)
N#CCCn1cc(C(=O)Nc2ccccc2Br)c(-c2ccc([N+](=O)[O-])cc2)n1	61.5% (active)

Compound	inhibition
O=[N+]([O-])c1cc(F)c(N2CCCCCC2)cc1N1CCNCC1	54.1% (active)
CC1CCN(C(=O)CCl)CC1	58.2% (active)
CCOC(=O)[C@]12Cc3ccc(C)cc3[C@H]1N(C1CCCCC1)C(=O)c1ccccc12	98% (active)
N#Cc1ccc(NC(=S)N2Cc3ccccc3-n3nncc3C2)cc1	56.4% (active)
Cc1ccc(-n2nc(C)cc2NC(=O)COc2cc(C)cc3oc(=O)c4c(c23)CCC4)cc1	60.3% (active)
CC(=O)OC1C(O)C(C)OC(OC2C(OC(=O)C3CCC4C(C3)OC3(CC(OC(=O)/C=C/c5ccccc5)C(C)CO3)C43CO3)OC(C)C(O)C2OC(C)=O)C1O (stereo unspecified)	109% (active)
CC(=O)c1cn(Cc2ccccc2C#N)c2ccccc12	57.2% (active)
COC(=O)COc1cc(C)cc2oc(=O)c3c(c12)CCCC3	46.5% (active)
c1ccc2c(c1)[IH]c1ccccc1-2	78.5% (active)
Cc1nn(Cc2ccccc2)c(C)c1C(=O)OCC(=O)Nc1ccccc1SCC#N	58.8% (active)
O=C1Nc2ccccc2/C1=C/c1cnc[nH]1	14.2%
OC1(c2ccc(F)cc2)CC2CCC(C1)N2Cc1nnnn1C1CCCC1 (stereo unspecified)	46.8% (active)
NC(Cc1ccc(F)cc1)c1csc(Nc2ncccn2)n1 (stereo unspecified)	43.3% (active)
O=c1[nH]c2ccccc2n1C1CCN(Cc2ccc(-c3[nH]c4cc5ncnc5cc4nc3-c3ccccc3)cc2)CC1	64.2% (active)
CCOC(=O)[C@]12Cc3cc(C)ccc3[C@H]1N(C1CCCCC1)C(=O)c1cc(OC)ccc12	97.4% (active)
N#CCCn1cc(C(=O)Nc2ccccc2Cl)c(-c2ccc([N+](=O)[O-])cc2)n1	57.2% (active)
CCOC(=O)[C@]12Cc3cc(Cl)ccc3[C@H]1N(CC(=O)OC)C(=O)c1ccccc12	94.3% (active)
COC(=O)C(C)Oc1cc(C)cc2oc(=O)c3c(c12)CCC3 (stereo unspecified)	76.3% (active)
CCN(CC)C(=O)COc1cc(C)cc2oc(=O)c3c(c12)CCCC3	63.6% (active)
